Results reported in the supplement of paper PMC10127200.
Structures can show the parent of a compound that is named as a salt.

What was measured:
Test in all cases: Euclidean distance of Cell Painting phenotypic profile (signed KS, 77 features) to DMSO centroid (dimensionless distance); 5 or 10 uM (library dependent); higher = stronger phenotypic change vs DMSO (phenoactivity)
Conditions in all cases: 48 h
786-O = test system: 786-O
Procedure, shortened: (§1)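 Harmony extracted 77 features from 20X confocal images (9 fields/well) of stained cells, scoring each as a signed Kolmogorov-Smirnov statistic against same-plate vehicle wells. The cells, five cancer lines and a healthy fibroblast line, had received library compounds for 48 h at 10 or 5 uM depending on library, with 0.1% DMSO final. Phenoactivity is the Euclidean distance from each plate-position-corrected, correlation-weighted, top-dose replicate-averaged profile to the median vehicle profile.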

A549 = test system: A549
Procedure, shortened: as §1

DU145 = test system: DU145
Procedure, shortened: as §1

FB = test system: FB
Procedure, shortened: as §1

HEPG2 = test system: HEPG2
Procedure, shortened: as §1

OVCAR4 = test system: OVCAR4
Procedure, shortened: as §1

Compound | Euclidean distance (786-O) | Euclidean distance (A549) | Euclidean distance (DU145) | Euclidean distance (FB) | Euclidean distance (HEPG2) | Euclidean distance (OVCAR4)
CC(C)=CCOc1ccc(/C=C/C(=O)c2ccc(OCC=C(C)C)cc2OCC(=O)O)cc1 [Sofalcone] | 1.25 | 1.09 | 0.847 | 1.01 | 0.922 | 1.08
Oc1cc(O)c(Cl)cn1 [Gimeracil] | 0.868 | 1.07 | 1.6 | 1.25 | 2.06 | 1.53
Cc1c(-c2ccc(-c3ccccc3F)cc2)nc2ccc(F)cc2c1C(=O)O [Brequinar] | 1.61 | 1.46 | 0.974 | 0.698 | 1.44 | 1.45
N=C(N)NC(=N)N1CCOCC1 [Moroxydine HCl] | 1.5 | 0.937 | 1.25 | 0.666 | 0.422 | 1.22
C/C(=C\C(=O)OCCCCCCCCC(=O)O)C[C@@H]1OC[C@H](C[C@@H]2O[C@H]2[C@@H](C)[C@H](C)O)[C@@H](O)[C@H]1O [Mupirocin] | 1.8 | 0.693 | 0.636 | 0.92 | 0.693 | 1.35
CC1=NN(c2ccc(C)c(C)c2)C(=O)/C1=N\Nc1cccc(-c2cccc(C(=O)O)c2)c1O [Eltrombopag] | 2.4 | 1.81 | 3.38 | 2.71 | 3.89 | 2.45
COC(=O)Nc1nc2cc(C(=O)c3ccc(F)cc3)ccc2[nH]1 [Flubendazole] | 2.74 | 2.91 | 3.24 | 2.46 | 2.16 | 3.1
CN1CCC(NC(=O)c2cc(-c3c(O)cc(O)cc3Oc3ccc([N+](=O)[O-])cc3)on2)CC1 | 2.95 | 3.28 | 3.66 | 3.37 | 5.17 | 3.04
Nc1ccc(S(=O)(=O)Nc2ncccn2)cc1 [Sodium sulfadiazine] | 1.29 | 0.966 | 1.5 | 1.52 | 0.727 | 1.12
C[C@@]1(C(=O)Nc2ccc(F)nc2)CCCN1c1nc(Nc2cc(C3CC3)n[nH]2)c2cccn2n1 | 2.52 | 3.2 | 3.3 | 3.23 | 2.63 | 3.61
C/C(=N\NC(=S)N1CCC1)c1ccccn1 | 3.65 | 3.49 | 3.44 | 3.45 | 4.41 | 4.89
COC(=O)c1ccc2c(C(=Nc3ccc(N(C)C(=O)CN4CCN(C)CC4)cc3)c3ccccc3)c(O)[nH]c2c1 [Nintedanib Ethanesulfonate Salt] | 3.68 | 3.84 | 2.5 | 4.88 | 3.9 | 4.19
CCOC(=O)C1=C[C@@H](OC(CC)CC)[C@H](NC(C)=O)[C@@H](N)C1 [Oseltamivir Phosphate] | 1.49 | 1.2 | 1.23 | 0.91 | 0.386 | 1.62
CCN(CC)C(=O)C1(c2ccccc2)CC1CN (configuration not stated) [Milnacipran HCl] | 1.2 | 1.04 | 0.974 | 1.14 | 0.468 | 0.854
N=C(N)NS(=O)(=O)c1ccc(N)cc1 [Sulfaguanidine] | 1.11 | 0.776 | 1.03 | 0.936 | 0.524 | 1.55
O=P(O)(O)C(O)(Cn1ccnc1)P(=O)(O)O [Zoledronic Acid] | 0.951 | 1.23 | 0.9 | 1.37 | 2.13 | 1.11
CN(C)CCn1nnnc1SCC1=C(C(=O)O)N2C(=O)[C@@H](NC(=O)Cc3csc(N)n3)[C@H]2SC1 [Cefotiam hydrochloride] | 1.2 | 1.06 | 0.774 | 0.93 | 0.739 | 0.935
Cc1[nH]c(/C=C2\C(=O)Nc3ccc(S(=O)(=O)Cc4c(Cl)cccc4Cl)cc32)c(C)c1C(=O)N1CCC[C@@H]1CN1CCCC1 | 3.99 | 4.22 | 1.16 | 2 | 1.59 | 4.7
CCCN1CCCC[C@H]1C(=O)Nc1c(C)cccc1C [Ropivacaine Mesilate] | 0.655 | 0.72 | 1.14 | 0.717 | 0.914 | 0.946
O=S(=O)(c1ccccc1)c1cnc2c(N3CCNCC3)cccc2c1 | 0.96 | 0.917 | 0.761 | 0.827 | 1.94 | 0.986
N#CC[C@H](C1CCCC1)n1cc(-c2ncnc3[nH]ccc23)cn1 | 2.03 | 1.27 | 1.36 | 1.23 | 0.819 | 0.709
CC(N)C12CC3CC(CC(C3)C1)C2 (configuration not stated) [Rimantadine] | 0.735 | 0.64 | 0.671 | 1.35 | 0.621 | 1.37
CC(C)NCC(O)c1ccc(O)c(O)c1 (configuration not stated) [Isoprenaline HCl] | 1.55 | 1.42 | 1.07 | 1.04 | 0.596 | 1.2
NC(N)=Nc1nc(CSCC/C(N)=N/S(N)(=O)=O)cs1 [Famotidine] | 1.72 | 0.931 | 1.5 | 1.11 | 2.27 | 1.1

Compound | Euclidean distance (786-O) | Euclidean distance (A549) | Euclidean distance (DU145) | Euclidean distance (FB) | Euclidean distance (HEPG2) | Euclidean distance (OVCAR4)
C=C1CC[C@H]2C(=C)CC[C@H]3C(=C)C(=O)O[C@@H]3[C@@H]12 [Dehydrocostus Lactone] | 6.1 | 3.77 | 7.43 | 3.32 | 3.68 | 2.97
C[N+](C)(C)CCO.O=C([O-])C(O)C(O)C(=O)O (configuration not stated) [Choline bitartrate] | 1.35 | 1.24 | 0.973 | 1.15 | 0.96 | 1.37
CC(=O)O/N=C1\C(=O)N(Cc2cc(Cl)ccc2Cl)c2ccc(Cl)cc21 | 0.757 | 0.621 | 0.687 | 0.682 | 0.571 | 1.34
Cn1cc(-c2ccc3ncc(Cc4ccc5ncccc5c4)n3n2)cn1 | 1.26 | 0.825 | 0.747 | 0.784 | 1.92 | 1.31
Nc1nccs1 [Aminothiazole] | 0.905 | 1.79 | 2.14 | 1.92 | 0.971 | 1.9
Cc1cccc(CC(=O)N2CCc3c2ccc(-c2cn(C)c4ncnc(N)c24)c3F)n1 | 1.25 | 2.13 | 1.84 | 1.96 | 1.24 | 1.35
CCCCOc1nc(N)c2c(n1)N(Cc1cccc(CN3CCCC3)c1)CC(=O)N2 | 1.32 | 0.517 | 0.661 | 0.941 | 0.589 | 1
CCCCN(Cc1ccc(C(=O)NO)cc1)C(=O)Nc1ccccc1 [Nexturastat A] | 1.18 | 1.83 | 2.03 | 3.14 | 1.55 | 2.05
Cc1c(C(=O)NN2CCCCC2)nn(-c2ccc(Cl)cc2Cl)c1-c1ccc(I)cc1 | 1.16 | 1.17 | 0.842 | 1.03 | 0.6 | 0.903
CC(C)Oc1ccc(-c2nc(-c3cccc4c3CC[C@@H]4NCCO)no2)cc1C#N [Ozanimod (RPC1063)] | 1.97 | 1.08 | 0.79 | 1.6 | 1.46 | 1.68
C#CCN(C)Cc1ccccc1 [Pargyline hydrochloride] | 1.39 | 0.874 | 1.18 | 1.16 | 0.696 | 1.43
CC(=O)Nc1ncc([N+](=O)[O-])s1 [Nithiamide] | 0.999 | 0.607 | 0.822 | 0.606 | 2.08 | 0.885
COC(=O)N(C)c1c(N)nc(-c2nn(Cc3ccccc3F)c3ncccc23)nc1N [Riociguat (BAY 63-2521)] | 1.1 | 0.74 | 0.825 | 1.34 | 0.598 | 0.876
Cc1ccc(C(=O)Nc2ccc(CN3CCN(C)CC3)c(C(F)(F)F)c2)cc1C#Cc1cnc2cccnn12 | 4.62 | 4.2 | 6.75 | 1.08 | 4.93 | 4.29
O=C(O)C1=C(CSc2nnnn2CS(=O)(=O)O)CS[C@@H]2[C@H](NC(=O)[C@H](O)c3ccccc3)C(=O)N12 [Cefonicid sodium] | 0.931 | 0.892 | 0.858 | 1.26 | 0.665 | 1.46
CCCCCOc1ccc(-c2cc(-c3ccc(C(=O)N[C@H]4C[C@@H](O)[C@@H](O)NC(=O)[C@@H]5[C@@H](O)[C@@H](C)CN5C(=O)[C@H]([C@H](O)CC(N)=O)NC(=O)[C@H]([C@H](O)[C@@H](O)c5ccc(O)c(OS(=O)(=O)O)c5)NC(=O)[C@@H]5C[C@@H](O)CN5C(=O)[C@H]([C@@H](C)O)NC4=O)cc3)no2)cc1 [Micafungin Sodium] | 1.25 | 1.24 | 1.1 | 1.25 | 1.15 | 1.27
NC(=O)NO [Hydroxyurea] | 1.25 | 0.771 | 1.13 | 0.703 | 0.79 | 1.18
c1cnc(N2CCN(Cc3ccc4c(c3)OCO4)CC2)nc1 [Piribedil] | 1.19 | 0.769 | 1.21 | 1.05 | 0.645 | 0.899
O=C1NS(=O)(=O)c2ccccc21 [Saccharin] | 1.09 | 0.449 | 0.729 | 0.738 | 0.461 | 0.73
CN(CCOc1ccc(CC2SC(=O)NC2=O)cc1)c1ccccn1 (configuration not stated) [Rosiglitazone] | 1.31 | 0.979 | 0.878 | 1.79 | 0.962 | 1.14
COc1ccc(CN2C3CC2CN(c2ccc(-c4cc(OCC(C)(C)O)cn5ncc(C#N)c45)cn2)C3)cn1 [Selpercatinib (LOXO-292. ARRY-192)] | 0.919 | 2.72 | 0.961 | 1.56 | 0.545 | 1.15
CC(C)c1nc(N(C)S(C)(=O)=O)nc(-c2ccc(F)cc2)c1/C=C/[C@@H](O)C[C@@H](O)CC(=O)O [Rosuvastatin Calcium] | 0.535 | 0.682 | 2.17 | 1.71 | 1.03 | 0.889
COc1cc(N2CCC(N3CCN(C)CC3)CC2)ccc1Nc1ncc(Cl)c(Nc2ccccc2P(C)(C)=O)n1 | 1.49 | 2.29 | 2.68 | 4.2 | 1.51 | 1.74
